RAD52 inh – blocks human RAD52 DNA annealing; P43351; recombinant RAD52 DNA annealing, FRET fluorescence; inhibition, % at 18.7 µM; 360,000 tested, 0.46% active; AID 651710;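 active = every replicate showing at least 50% inhibition; inconclusive = mean inhibition at least 50% but not in every replicate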
AF4-AF9 inh – inhibitors of human MLL-AF4/AF9 interaction; AlphaScreen, biotin-AF4 peptide binding to FLAG-AF9; inhibition, % at 10 µM; 350,000 tested, 0.47% active;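 active = every replicate reaching a set inhibition limit, whatever the replicate mean, cut at about 25% in these data; inconclusive = mean inhibition reaches that limit but some replicates miss it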;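 note: 0% = plate neutral control median and 100% = total signal loss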
Target sequence (P42568 whole entry, looked up): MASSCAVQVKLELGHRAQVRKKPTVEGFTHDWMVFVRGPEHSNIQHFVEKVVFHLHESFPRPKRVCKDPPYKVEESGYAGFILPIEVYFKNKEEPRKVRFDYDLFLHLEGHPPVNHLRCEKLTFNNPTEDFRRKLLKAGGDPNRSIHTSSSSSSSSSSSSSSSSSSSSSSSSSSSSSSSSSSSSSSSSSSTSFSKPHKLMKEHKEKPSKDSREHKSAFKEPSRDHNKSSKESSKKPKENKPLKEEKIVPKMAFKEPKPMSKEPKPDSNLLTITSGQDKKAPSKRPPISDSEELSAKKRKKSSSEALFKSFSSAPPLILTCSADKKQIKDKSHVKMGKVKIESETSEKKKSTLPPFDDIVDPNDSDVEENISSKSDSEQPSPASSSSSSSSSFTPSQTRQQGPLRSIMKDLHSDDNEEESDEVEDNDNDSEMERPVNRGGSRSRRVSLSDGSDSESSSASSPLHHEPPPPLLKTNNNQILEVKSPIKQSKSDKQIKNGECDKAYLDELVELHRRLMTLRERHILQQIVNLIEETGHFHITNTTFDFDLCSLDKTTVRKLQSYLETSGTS
FGF22 binding – FGF22 (human) thermal shift binding; AID 651658; recombinant FGF22 thermal shift, SYPRO orange fluorescence; percent of sucrose octasulfate shift, DMSO zero; activity (Tm shift, normalised), % at 9.99 µM; 340,000 tested, 1.5% active;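 active = mean Tm shift, scaled 0 neutral to 100 positive control, at about 1.3% or above, every replicate too, limit read from the data; inconclusive = no clear call, values can overlap the other calls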
ERAP1 inh – ERAP1 (human) enzyme inhibition; recombinant ERAP1, Leu-AMC fluorescence, 60 min; Q9NZ08; AID 652197; inhibition, % at 10.7 µM; 340,000 tested, 0.15% active;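 active = mean replicate inhibition of at least 30%, or all replicates individually reaching that 30% level; inactive = mean below 30% and not every replicate reaching it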;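 note: 0% = neutral control wells and 100% = L-leucinethiol positive control wells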
DENV2 CPE – DENV2-induced cell death inhibition. 350,000 tested, 1.7% active. DENV2-infected cells, cytopathic effect rescue, plate reader. CPE inhibition, % at 9.99 µM; in the data active = CPE inhibition above about 20%, passing the limit was not always enough; inconclusive = no clear call, values can overlap the other calls; tested in BHK-21 cells;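 note: 0% = median of neutral control wells and 100% = median of positive control wells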
Alpha interfer – AlphaScreen signal interference counter-screen hit | AC50, µM (series often up to 12 µM), for the others: top-dose activity change, negative = inhibition | signal luminescence | shares compounds with AF4-AF9 inh | 530 tested, 45% active; cut-off not given, nearly all actives have AC50 up to about 14 µM
* marks the source's active call; other numbers are inactive results; ? = inconclusive; nt = not tested or not shown. This is a sample that favours compounds with a hit; in the whole collection about 4% have one here.

SMILES	RAD52 inh	AF4-AF9 inh	FGF22 binding	ERAP1 inh	DENV2 CPE	Alpha interfer
O=C(CN1CCCC1)N/N=C/c1c(O)ccc2ccccc12	-34.2	38.4*	nt	3.0	0.8	5.72µM*
CCN(CC)c1ccc(CNc2nc3ccccc3n2CCN2CCCCC2)cc1	-68.8	43.6*	nt	-3.6	-1.1	-27.9%
COc1ccc(N2CCN(C(=O)c3nc4nc(C)cc(C)n4n3)CC2)cc1	-14.8	-0.1	0.4	-2.6	9.7	nt
COc1ccccc1C(CCNCc1ccc(N(C)C)cc1)c1ccc(OC(C)C)cc1 (stereo not drawn)	-17.3	73.7*	-0.1	1.0	8.5	2.89µM*
CCOc1cc(/C=N/N=C(N)N)ccc1OCc1ccc(Cl)cc1	-63.8	27.5*	0.3	-20.0	-2.2	-27.5%
COc1ccc(C(CCNCc2ccc(N(C)C)cc2)C(C)C)cc1 (stereo not drawn)	7.3	41.4*	-0.2	-4.2	-23.1	11.2µM*
CCCN(C)C[C@H]1OCCCC[C@H](C)Oc2ccc(NC(=O)c3ccccc3)cc2C(=O)N([C@@H](C)CO)C[C@H]1C	-4.9	5.0	-0.2	1.9	?	nt
CN(C)CC(=O)N[C@H]1C=C[C@H](CC(=O)O)O[C@@H]1CO	2.6	-1.0	nt	0.7	0.7	nt
CC(=O)N1CC[C@@H]2[C@H]1c1cc(-c3cccc(F)c3)ccc1N(C)[C@@H]2CO	-7.5	1.2	-0.1	0.7	-10.6	nt
CNC(=S)N1N=C(c2ccc(C)cc2)CC1c1ccc(N(C)C)cc1 (stereo not drawn)	-26.3	31.3*	43.6*	3.7	-3.3	-26.5%
O=C(NCCN1CCOCC1)[C@]1(Cc2ccccc2)N=C(c2ccc(OCCCO)cc2)O[C@@H]1c1ccccc1	7.2	9.4	0.0	0.5	0.4	nt
Cc1cc2c(OCC(O)CNC3CCCCC3)cccc2[nH]1 (stereo not drawn)	19.9	29.1*	0.0	-4.9	-2.8	-15.3%
O=C(NCCc1c[nH]c2ccccc12)/C(=C\c1cccnc1)NC(=O)c1ccco1	3.4	3.7	-0.1	4.3	2.4	nt
CN1C(=O)c2cc(NC(=O)C3CCC3)ccc2OC[C@H]2O[C@H](CC(=O)NCc3ccccc3F)CC[C@@H]21	-1.0	-3.5	nt	0.7	-8.7	nt
O=C(C[C@@H]1CC[C@@H](NC(=O)NC2CCCC2)[C@H](CO)O1)NCc1ccc(F)cc1	3.3	-3.5	-0.4	1.0	-3.6	nt
CCCC[C@@H]1C=C(C(=O)O)[C@H](c2ccc(Cl)cc2)N1S(=O)(=O)c1ccc(C)cc1	-9.0	-2.1	0.6	1.1	-11.9	nt
C#CCOCCOCCOCCNc1nc(N2CCN(C(=O)[C@H](CCCCN)n3cc([C@@H](N)CC(N)=O)nn3)CC2)nc(N2CCN(C(=O)[C@H](CCCCN)n3cc([C@@H](N)CC(N)=O)nn3)CC2)n1	61.3*	36.6*	0.0	-0.1	2.2	3.3%
COc1cc(/C=N/N=C(N)N)ccc1OCc1ccc(Cl)cc1	6.1	27.0*	-0.2	-157.4	-0.9	-26.3%
O=C(Nc1ccccc1)C1C(c2ccccc2)C1(Cl)Cl (stereo not drawn)	4.9	-1.2	0.1	-0.6	2.1	nt
C#CCOCCOCCOCCNc1nc(N2CCN(C(=O)[C@H](CCCCN)n3cc(CCCC)nn3)CC2)nc(N2CCN(C(=O)[C@H](CCCCN)n3cc(CCCC)nn3)CC2)n1	-39.0	26.3*	-0.3	-8.8	-15.3	-11.6%
Cc1ccc(S(=O)(=O)N(C)C[C@@H]2Oc3ccc(N(C)C)cc3C(=O)N([C@H](C)CO)C[C@H]2C)cc1	6.3	2.6	0.2	-1.0	-1.4	nt
Cc1ccc(N2CCOCC2)c2c1C(=O)c1ccccc1C2=O	20.1	64.3*	0.2	-0.9	0.9	10.1µM*
O=C(N[C@@H]1CC[C@H](CCNC(=O)C2CCCCC2)O[C@H]1CO)c1ccncc1	-2.8	0.5	-0.2	-0.3	-4.1	nt
CCCCCc1cc(=O)oc2c(C(CCN3CCN(c4ccccc4)CC3)c3ccc(N(C)C)cc3)c(OC)cc(OC)c12 (stereo not drawn)	-12.5	nt	0.3	2.0	-8.4	nt
O=c1c2ccccc2nc(/C=C/c2cccnc2)n1Cc1ccccc1	-52.6	39.0*	0.0	1.2	-5.0	-20.4%
CS(=O)(=O)N1C[C@@H](O)COC[C@@H]2O[C@H](CC(=O)NCc3ccccc3)CC[C@H]21	nt	nt	-0.3	nt	-6.1	nt

Screening data (PubChem BioAssay)
